# PubChem BioAssay (NCATS)
# Results filed as inconclusive are left out. A call without a number means that no potency is given here. Unmarked numbers belong to inactive results. Calls of active or inactive are those of the source. The call rests on the fitted dose curve; in most records, active means well fitted curve in the direction sought with a large enough effect; inconclusive means small, poorly fitted or top-dose-only effect, or another doubt; inactive means no such curve, though single readings can be large; an effect the other way counts as inactive or inconclusive.
# Legend:
# [1] = Quantitative High-Throughput drug screen in 47 multiple myeloma cell lines against the NCATS MIPE library collection: KMS12PE_JCRB cell viability assay (AID 1918972); further: nearly all actives have a fitted effect of over 30% in size; further: potency means the concentration at half of the fitted maximal effect
# In short: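 qHTS of the MIPE 4.0 collection: 500 myeloma cells/well, 48 h drug exposure at 37C in 5% CO2, then CellTiter-Glo for 5 min at room temperature before luminescence reading.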
# [2] = Quantitative High-Throughput drug screen in 47 multiple myeloma cell lines against the NCATS MIPE library collection: OCIMY1_PLB cell viability assay (AID 1918979); further: nearly all actives have a fitted effect of over 35% in size
# In short: (§1)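 Viability after 48 h drug exposure was measured as ATP-dependent luminescence. Cells, 500 per well, sat at 37 °C under 5% CO2; DMSO wells set 100%, media-only wells 0%.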
# [3] = Quantitative High-Throughput drug screen in 47 multiple myeloma cell lines against the NCATS MIPE library collection: MM1S_ATCC cell viability assay (AID 1918980); further: nearly all actives have a fitted effect of over 45% in size; further: potency means the concentration at half of the fitted maximal effect
# In short: as §1
# [4] = Quantitative High-Throughput drug screen in 47 multiple myeloma cell lines against the NCATS MIPE library collection: MM1R_ATCC cell viability assay (AID 1918981); further: nearly all actives have a fitted effect of over 35% in size; further: potency means the concentration at half of the fitted maximal effect
# In short: as §1
# [5] = Quantitative High-Throughput drug screen in 47 multiple myeloma cell lines against the NCATS MIPE library collection: LP1_DSMZ cell viability assay (AID 1918982); further: nearly all actives have a fitted effect of over 35% in size; further: potency means the concentration at half of the fitted maximal effect
# In short: as §1
# [6] = Quantitative High-Throughput drug screen in 47 multiple myeloma cell lines against the NCATS MIPE library collection: KMS28PE_JCRB cell viability assay (AID 1918983); further: nearly all actives have a fitted effect of over 35% in size; further: potency means the concentration at half of the fitted maximal effect
# In short: as §1
# [7] = Quantitative High-Throughput drug screen in 47 multiple myeloma cell lines against the NCATS MIPE library collection: OCIMY7_PLB cell viability assay (AID 1918987); conditions: OCI-MY7 myeloma viability, CellTiter-Glo ATP, 48 h; viability (% of DMSO): at 45.8 µM (top of the series); further: potency means the concentration at half of the fitted maximal effect; nearly all actives have a fitted effect of over 65% in size
# In short: as §1
# [8] = Quantitative High-Throughput drug screen in 47 multiple myeloma cell lines against the NCATS MIPE library collection: OCIMY5_PLB cell viability assay (AID 1918988); further: nearly all actives have a fitted effect of over 65% in size; further: potency means the concentration at half of the fitted maximal effect
# In short: as §1
# [9] = Quantitative High-Throughput drug screen in 47 multiple myeloma cell lines against the NCATS MIPE library collection: SKMM1_PLB cell viability assay (AID 1919863); conditions: SKMM1 myeloma viability, CellTiter-Glo ATP, 48 h; viability: hits give low values; further: nearly all actives have a fitted effect of over 35% in size; further: potency means the concentration at half of the fitted maximal effect
# In short: as §1
# [10] = Quantitative High-Throughput drug screen in 47 multiple myeloma cell lines against the NCATS MIPE library collection: U266_ATCC cell viability assay (AID 1919864); further: nearly all actives have a fitted effect of over 35% in size; further: potency means the concentration at half of the fitted maximal effect
# In short: as §1
# [11] = Quantitative High-Throughput drug screen in 47 multiple myeloma cell lines against the NCATS MIPE library collection: KMS20_JCRB cell viability assay (AID 1918973); further: nearly all actives have a fitted effect of over 45% in size; further: potency means the concentration at half of the fitted maximal effect
# In short: (§2)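 Myeloma cell lines, 500 cells per well, exposed to MIPE 4.0 library compounds for 48 h at 37C, 5% CO2. Viability from ATP by CellTiter-Glo luminescence; normalised to DMSO (100%) and media-only (0%) wells.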
# [12] = Quantitative High-Throughput drug screen in 47 multiple myeloma cell lines against the NCATS MIPE library collection: KMS26_JCRB cell viability assay (AID 1918975); further: nearly all actives have a fitted effect of over 45% in size; further: potency means the concentration at half of the fitted maximal effect
# In short: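 Inhibition of cell viability is measured here. Each line was plated at 500 cells per well, treated with MIPE 4.0 drugs, kept 48 hours at 37C, then assayed for ATP content by CellTiter-Glo luminescence.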
# [13] = Quantitative High-Throughput drug screen in 47 multiple myeloma cell lines against the NCATS MIPE library collection: MOLP8_DSMZ cell viability assay (AID 1918977); further: nearly all actives have a fitted effect of over 45% in size; further: potency means the concentration at half of the fitted maximal effect
# In short: as §1
# [14] = Quantitative High-Throughput drug screen in 47 multiple myeloma cell lines against the NCATS MIPE library collection: KMS34_JCRB cell viability assay (AID 1918985); further: nearly all actives have a fitted effect of over 40% in size; further: potency means the concentration at half of the fitted maximal effect
# In short: as §1
# [15] = Quantitative High-Throughput drug screen in 47 multiple myeloma cell lines against the NCATS MIPE library collection: OPM1_PLB cell viability assay (AID 1918989); further: nearly all actives have a fitted effect of over 40% in size; further: potency means the concentration at half of the fitted maximal effect
# In short: as §1
# [16] = Quantitative High-Throughput drug screen in 47 multiple myeloma cell lines against the NCATS MIPE library collection: NCIH929_DSMZ cell viability assay (AID 1918978); further: nearly all actives have a fitted effect of over 35% in size; further: potency means the concentration at half of the fitted maximal effect
# In short: as §1
# [17] = Quantitative High-Throughput drug screen in 47 multiple myeloma cell lines against the NCATS MIPE library collection: L363_DSMZ cell viability assay (AID 1918984); conditions: L363 myeloma viability, CellTiter-Glo ATP luminescence, 48 h; viability (% of control): at 45.8 µM (top of the series); further: nearly all actives have a fitted effect of over 40% in size; further: potency means the concentration at half of the fitted maximal effect
# In short: as §1
# [18] = Quantitative High-Throughput drug screen in 47 multiple myeloma cell lines against the NCATS MIPE library collection: MMM1_PLB cell viability assay (AID 1918976); further: nearly all actives have a fitted effect of over 35% in size; further: potency means the concentration at half of the fitted maximal effect
# In short: as §1
# [19] = Quantitative High-Throughput drug screen in 47 multiple myeloma cell lines against the NCATS MIPE library collection: KMS21BM_JCRB cell viability assay (AID 1918974); conditions: ATP luminescence, 48 h; viability: at 45.8 µM (top of the series); further: potency means the concentration at half of the fitted maximal effect
# In short: as §2
smiles,measurement,setting,value
CN1c2ccccc2C(=O)N2CCc3c([nH]c4ccccc34)C21 (centres undefined),Potency,[1],inactive
same,Potency,[2],inactive
same,Potency,[3],10.5 µM (active)
same,Potency,[4],inactive
same,Potency,[5],inactive
same,Potency,[6],inactive
same,Potency,[7],20.9 µM (active)
same,Potency,[8],inactive
same,viability,[9],100%
same,Potency,[10],16.6 µM (active)
OC[C@H]1O[C@@H](Oc2ccc(O)cc2)[C@H](O)[C@@H](O)[C@H]1O,Potency,[11],inactive
same,Potency,[12],inactive
same,Potency,[13],inactive
same,Potency,[4],inactive
same,Potency,[5],inactive
same,Potency,[6],inactive
same,Potency,[14],inactive
same,Potency,[15],inactive
O=C(O)c1ccc(O)c2ncc(N3CCOCC3)cc12,Potency,[1],26.4 µM (active)
same,Potency,[12],inactive
same,Potency,[16],18.7 µM (active)
same,Potency,[2],inactive
same,Potency,[3],23.5 µM (active)
same,Potency,[5],20.9 µM (active)
same,Potency,[6],inactive
same,Potency,[17],20.9 µM (active)
same,Potency,[8],13.2 µM (active)
same,Potency,[15],inactive
same,Potency,[9],18.7 µM (active)
CO[C@H]1/C=C\O[C@@]2(C)Oc3c(C)c(O)c4c(O)c(c5c(nc6cc(C)ccn65)c4c3C2=O)NC(=O)C(C)=CC=C[C@H](C)[C@H](O)[C@@H](C)[C@@H](O)[C@@H](C)[C@H](OC(C)=O)[C@H]1C,Potency,[1],11.8 µM (active)
same,Potency,[12],8.33 µM (active)
same,Potency,[18],0.0148 µM (active)
same,Potency,[2],inactive
same,Potency,[5],inactive
same,Potency,[8],16.6 µM (active)
CC1=C(CC(=O)O)c2cc(F)ccc2C1=Cc1ccc(S(C)=O)cc1 (centres undefined),Potency,[11],9.35 µM (active)
same,Potency,[19],20.9 µM (active)
same,Potency,[12],2.09 µM (active)
same,Potency,[16],1.05 µM (active)
same,Potency,[2],inactive
same,Potency,[3],1.32 µM (active)
same,Potency,[4],3.32 µM (active)
same,Potency,[5],inactive
same,Potency,[6],20.9 µM (active)
same,Potency,[8],0.935 µM (active)
same,Potency,[15],26.4 µM (active)
same,Potency,[10],1.18 µM (active)
C=C1c2cccc(O)c2C(O)=C2C(=O)[C@@]3(O)C(O)=C(C(N)=O)C(=O)[C@@H](N(C)C)[C@@H]3[C@@H](O)[C@H]12,Potency,[1],inactive
same,Potency,[12],4.69 µM (active)
same,Potency,[16],inactive
same,Potency,[2],inactive
same,Potency,[4],20.9 µM (active)
same,Potency,[5],23.5 µM (active)
same,Potency,[17],inactive
same,Potency,[7],9.35 µM (active)
same,Potency,[8],18.7 µM (active)
same,Potency,[15],23.5 µM (active)
CCC[C@@H](NC(=O)[C@@H]1[C@H]2CCC[C@@H]2CN1C(=O)[C@@H](NC(=O)[C@@H](NC(=O)c1cnccn1)C1CCCCC1)C(C)(C)C)C(=O)C(=O)NC1CC1,Potency,[1],14.8 µM (active)
same,Potency,[16],inactive
same,Potency,[4],18.7 µM (active)
same,Potency,[6],16.6 µM (active)
same,Potency,[8],16.6 µM (active)
NC(=O)c1ccc(N(C(N)=O)c2c(F)cccc2F)nc1-c1ccc(F)cc1F,Potency,[1],inactive
same,Potency,[18],inactive
same,Potency,[16],5.26 µM (active)
same,Potency,[2],inactive
same,Potency,[4],inactive
same,Potency,[5],inactive
same,Potency,[6],inactive
same,Potency,[10],inactive
Cc1ccc2c(c1)C(=O)[C@]1(O)CCN(c3ccccc3)C1=N2,Potency,[11],2.96 µM (active)
same,Potency,[18],inactive
same,Potency,[16],inactive
same,Potency,[17],inactive
same,Potency,[14],1.48 µM (active)
same,Potency,[15],inactive
COc1cc(C=CC(=O)O)ccc1O,Potency,[1],inactive
same,Potency,[13],inactive
same,Potency,[16],inactive
same,Potency,[4],inactive
same,Potency,[5],inactive
same,Potency,[6],inactive
same,Potency,[14],inactive
same,Potency,[8],inactive
same,viability,[9],124%
CN(C)CCOc1ccc(C(=C(CCCl)c2ccccc2)c2ccccc2)cc1,Potency,[1],inactive
same,Potency,[18],23.5 µM (active)
same,Potency,[13],18.7 µM (active)
same,Potency,[16],inactive
same,Potency,[2],inactive
same,Potency,[3],1.18 µM (active)
same,Potency,[4],23.5 µM (active)
same,Potency,[7],5.9 µM (active)
same,Potency,[8],26.4 µM (active)
same,Potency,[15],7.43 µM (active)
same,Potency,[9],23.5 µM (active)
CN(CC=CC#CC(C)(C)C)Cc1cccc2ccccc12,Potency,[1],inactive
same,Potency,[16],inactive
same,Potency,[3],inactive
same,Potency,[14],inactive
CC(C)c1onc(-c2c(Cl)cccc2Cl)c1COc1ccc(C=Cc2cccc(C(=O)O)c2)c(Cl)c1,Potency,[1],inactive
same,Potency,[18],20.9 µM (active)
same,Potency,[16],inactive
same,Potency,[2],inactive
same,Potency,[3],18.7 µM (active)
same,Potency,[4],0.148 µM (active)
same,Potency,[5],inactive
same,Potency,[14],inactive
same,Potency,[15],inactive
COc1ccc(-c2cc(=O)c3c(O)cc(O[C@@H]4O[C@H](CO[C@@H]5O[C@@H](C)[C@H](O)[C@@H](O)[C@@H]5O)[C@@H](O)[C@H](O)[C@@H]4O)cc3o2)cc1O,Potency,[1],inactive
same,Potency,[12],20.9 µM (active)
same,Potency,[13],inactive
same,Potency,[16],9.35 µM (active)
same,Potency,[2],inactive
same,Potency,[3],18.7 µM (active)
same,Potency,[4],inactive
same,Potency,[5],inactive
same,Potency,[6],inactive
same,Potency,[17],inactive
same,Potency,[14],inactive
same,Potency,[7],10.5 µM (active)
same,Potency,[8],18.7 µM (active)
same,viability,[9],120%
same,Potency,[10],18.7 µM (active)
